Growth inhibition data for 21 compounds are collected here from PubChem BioAssay (NCI).

The panel holds about 79,000 compounds, 15% with a hit somewhere; the sample as a whole holds those more often. Unmarked numbers belong to inactive results. Calls of active or inactive are those of the source. Rule as the data show it: active = growth inhibition above about 70%; inactive = the rest.

Assay [1] can be described thus: NCI Yeast Anticancer Drug Screen. Data for the rad50 strain (AID 155).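 Also: 0% = growth of vehicle-only cultures of the same strain.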 The conditions noted are these: S. cerevisiae rad50 strain growth inhibition; at 50.0 µM; stronger effect = higher value. The method in brief:
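Cells are treated with compound, grown, and their growth is then scored against vehicle-only cultures of the same repair-deficient yeast strain.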

A short description of assay [2]: NCI Yeast Anticancer Drug Screen. Data for the mec2-1 strain (AID 157). The conditions noted are these: S. cerevisiae mec2-1 strain, at 50.0 µM, stronger effect = higher value. The method in brief:
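Strain: mec2-1 (DNA repair/cell cycle alteration). Compound exposure, then growth measured; inhibition expressed relative to vehicle.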

A short description of assay [3]: NCI Yeast Anticancer Drug Screen. Data for the sgs1 mgt1 strain (AID 161).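 Also: 0% = growth of cultures given vehicle only.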 The conditions noted are these: S. cerevisiae sgs1 mgt1 strain, at 50.0 µM, stronger effect = higher value. In short, it runs like this:
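Read-out: growth inhibition vs vehicle controls. Cells: mutant yeast strain deficient in DNA damage repair.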

A short description of assay [4]: NCI Yeast Anticancer Drug Screen. Data for the cln2 rad14 strain (AID 165).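 Also: 0% = growth equal to vehicle treated cultures.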 The conditions noted are these: S. cerevisiae cln2 rad14 strain, at 50.0 µM, stronger effect = higher value. The method in brief: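 Compounds are applied to the cln2 rad14 yeast strain, and growth is then compared with that of vehicle-treated cultures to give inhibition.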
Assay [5] is described as follows: NCI Yeast Anticancer Drug Screen. Data for the bub3 strain (AID 167). The conditions noted are these: S. cerevisiae bub3 mutant strain, at 50.0 µM, stronger effect = higher value. In short, it runs like this: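 Part of a panel of yeast mutants defective in DNA damage repair or cell cycle regulation. Each strain is grown with compound, and inhibition is calculated relative to solvent-treated cultures.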

Assay [6] is described as follows: NCI Yeast Anticancer Drug Screen. Data for the mlh1 rad18 strain (AID 175). The conditions noted are these: S. cerevisiae mlh1 rad18 strain growth inhibition; at 50.0 µM; stronger effect = higher value. In short, it runs like this:
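Read-out is yeast growth inhibition, calculated against vehicle-only controls. The compound was applied to a strain engineered with DNA damage repair alterations.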

As to `C/C=C/C=C\C(=O)C1c2cccc(O)c2C(=O)c2c(O)cc(C)cc21` (stereo unspecified), the growth inhibition in assay [1] was 40.4%; in assay [2], 20.9%; in assay [3] it was 12.3%; in assay [4] it was 29.6%; in assay [5] it was 37.5%; in assay [6], 34.1%.

Take `O=C(O)/C=C/C(=O)N1Cc2cc3ccccc3nc2C1`: the growth inhibition in assay [1] was -5.75%; in assay [2], -31.1%; in assay [3], -45.8%; in assay [4], -28.1%; in assay [5], -56.2%; in assay [6], -13.7%.

Take `COCc1ccccc1P(c1ccccc1COC)c1ccccc1COC`: the growth inhibition in assay [1] was 31%; in assay [2], 18.9%; in assay [3], 42%; in assay [4] it was 16.2%; in assay [5], 10.5%; in assay [6] it was 36%.

As to `COC(=O)C1C(=O)N(C)c2cc(C)c(C)cc2C1(C)C` (stereo unspecified), the growth inhibition in assay [1] is 7.55%; in assay [2], -9.4%; in assay [3], 1.6%; in assay [4], 5.8%; in assay [5] it was 24.9%; in assay [6], -3.9%.

As for `CC(C)CCCC(C)C1CCC2C1CCC1C2CCC2(C)CCC(=O)CCC12C` (stereo unspecified), the growth inhibition was 24.8% in assay [1]; -2.85% in assay [2]; -2.55% in assay [3]; -17.8% in assay [4]; 1.6% in assay [5]; -4% in assay [6].

Turning to `O=C(CCN1CCCCC1)c1cc2cc([N+](=O)[O-])ccc2oc1=O`, the growth inhibition in assay [1] was 55.1%; in assay [2], 29.6%; in assay [3], 23.2%; in assay [4] it was -17.8%; in assay [5], 47%; in assay [6] it was 32.6%.

`OCC1NC(COC2OC(CO)C(O)C(O)C2O)C(O)C(O)C1O` (stereo unspecified): the growth inhibition in assay [1] is -17.5%; in assay [2], -14.9%; in assay [3], -19%; in assay [4], 17.1%; in assay [5] it was -0.25%; in assay [6], -6.25%.

For `O=C(O)c1ccccc1SC1OC(=O)c2ccccc21` (stereo unspecified), the growth inhibition in assay [1] is -0.45%; in assay [2] it was -8.75%; in assay [3], 2.35%; in assay [4] it was -58.7%; in assay [5] it was 2.75%; in assay [6], -1.45%.

For `CC(=O)C1CC2CCC1C2` (stereo unspecified), the growth inhibition in assay [1] was 10.4%; in assay [2] it was 12.8%; in assay [3], -8.7%; in assay [4] it was -12.4%; in assay [5] it was 1.25%; in assay [6], 7.9%.

In the case of `CCOC(=O)c1cc(C)nc2c(Cl)cc(Cl)cc12`, the growth inhibition in assay [1] was 13%; in assay [2], 10.8%; in assay [3], -34.4%; in assay [4] it was -2.9%; in assay [5], 10.4%; in assay [6], 7.95%.

With `Cc1ccccc1NCc1ccccc1[N+](=O)[O-]`, the growth inhibition is 23.9% in assay [1]; 11.1% in assay [2]; 14.8% in assay [3]; -28.6% in assay [4]; -14.6% in assay [5]; 18.9% in assay [6].

Regarding `O=S(c1ccc(O)cc1)c1ccc(O)cc1`, the growth inhibition in assay [1] is -24.2%; in assay [2] it was -4.95%; in assay [3], 0.55%; in assay [4], 1.35%; in assay [5], -1.1%; in assay [6], -2.35%.

Turning to `O=C(O)CCn1ccc2ccccc21`, the growth inhibition in assay [1] was 3.65%; in assay [2], -0.55%; in assay [3], 4.8%; in assay [4], 5.9%; in assay [5], 3.1%; in assay [6] it was 1.6%.

Turning to `O=[N+]([O-])c1ccc(OCCO)c([N+](=O)[O-])c1`, the growth inhibition in assay [1] is 6.75%; in assay [2], -5.85%; in assay [3], -22.4%; in assay [4], -11.5%; in assay [5] it was -0.15%; in assay [6] it was 10%.

Turning to `CC(=O)C(CN1CCOCC1)C(C)(C)O` (stereo unspecified), the growth inhibition is 2.9% in assay [1]; 31.8% in assay [2]; 15.6% in assay [3]; -6.35% in assay [4]; 2.8% in assay [5]; 12.4% in assay [6].

Take `N#Cc1cccc(NC(=O)c2ccc(C(=O)O)c(C(=O)c3ccc(C(=O)O)c(C(=O)Nc4cccc(C#N)c4)c3)c2)c1`: the growth inhibition in assay [1] was -18.6%; in assay [2], -9.7%; in assay [3], -19%; in assay [4] it was 8.35%; in assay [5], 2%; in assay [6] it was -20.8%.

For `Nc1nc2c(nnn2C2OC(CO)C(O)C2O)c(=O)[nH]1` (stereo unspecified), the growth inhibition in assay [1] was -4.6%; in assay [2], 5.65%; in assay [3], -5.3%; in assay [4] it was -37.5%; in assay [5], -16.8%; in assay [6], 9.45%.

Turning to `CCCCC(=O)OC[n+]1ccc2c(C)c3[nH]c4ccc(OC)cc4c3c(C)c2c1`, the growth inhibition was 87.9% (active) in assay [1]; 91.8% (active) in assay [2]; 90.2% (active) in assay [3]; 89.1% (active) in assay [4]; 87.1% (active) in assay [5]; 91.8% (active) in assay [6].

For `Cn1cnc(N2CCCC2)c(C#N)c1=S`, the growth inhibition in assay [1] is 3.45%; in assay [2], -4.95%; in assay [3], -4.7%; in assay [4] it was -12.2%; in assay [5] it was 2.55%; in assay [6] it was 0.25%.

For the compound `CC1=NN(C(=O)c2ccncc2)C(=O)C1N=Nc1ccc(F)cc1` (stereo unspecified), the growth inhibition in assay [1] is -4.65%; in assay [2], -10.2%; in assay [3] it was -7.65%; in assay [4] it was -5.2%; in assay [5] it was -7.15%; in assay [6] it was -4.9%.

As to `COC(=O)C1(CC(=O)Cc2ccccc2)NC(=S)NC(=O)C1C#N` (stereo unspecified), the growth inhibition in assay [1] is 8.45%; in assay [2] it was -7.7%; in assay [3], -12.2%; in assay [4], -12.1%; in assay [5], -29.1%; in assay [6], 4.8%.
